Inconclusive results are not listed. Unmarked numbers belong to inactive results. Active and inactive are the calls of the source. Calls follow the shape of the dose curve; as a rule, active = well fitted cell-killing curve with a large enough effect; inconclusive = small, poorly fitted or top-dose-only effect, or effect the other way; inactive = no such curve, though single readings can be large or run the other way.
Tests used:
[1] = Quantitative High-Throughput drug screen in 47 multiple myeloma cell lines against the NCATS MIPE library collection: OPM1_PLB cell viability assay (AID 1918989); also: nearly all actives have a fitted effect of over 40% in size
Summary of the method: (§1)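 Inhibition of viability over 48 h was scored by ATP content (CellTiter-Glo) in 500-cell wells. Zero and full viability were defined by media-only and DMSO-only wells.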

[2] = Quantitative High-Throughput drug screen in 47 multiple myeloma cell lines against the NCATS MIPE library collection: SKMM1_PLB cell viability assay (AID 1919863); details: SKMM1 myeloma viability, CellTiter-Glo ATP, 48 h; viability: stronger effect = lower value; also: nearly all actives have a fitted effect of over 35% in size; as to viability: series mostly up to about 46 µM
Summary of the method: as §1

[3] = Quantitative High-Throughput drug screen in 47 multiple myeloma cell lines against the NCATS MIPE library collection: XG6_PLB cell viability assay (AID 1919865); also: nearly all actives have a fitted effect of over 40% in size
Summary of the method: as §1

[4] = Quantitative High-Throughput drug screen in 47 multiple myeloma cell lines against the NCATS MIPE library collection: XG1_PLB cell viability assay (AID 1919866); also: nearly all actives have a fitted effect of over 35% in size
Summary of the method: as §1

[5] = Quantitative High-Throughput drug screen in 47 multiple myeloma cell lines against the NCATS MIPE library collection: VP6_DJ cell viability assay (AID 1919867); also: nearly all actives have a fitted effect of over 40% in size
Summary of the method: as §1

[6] = Quantitative High-Throughput drug screen in 47 multiple myeloma cell lines against the NCATS MIPE library collection: PE2_PLB cell viability assay (AID 1919869); also: nearly all actives have a fitted effect of over 35% in size
Summary of the method: as §1

[7] = Quantitative High-Throughput drug screen in 47 multiple myeloma cell lines against the NCATS MIPE library collection: PCM6_Riken cell viability assay (AID 1919870); also: nearly all actives have a fitted effect of over 30% in size
Summary of the method: as §1

[8] = Quantitative High-Throughput drug screen in 47 multiple myeloma cell lines against the NCATS MIPE library collection: U266_ATCC cell viability assay (AID 1919864); also: nearly all actives have a fitted effect of over 35% in size
Summary of the method: as §1

[9] = Quantitative High-Throughput drug screen in 47 multiple myeloma cell lines against the NCATS MIPE library collection: RPMI8226_ATCC cell viability assay (AID 1919871); also: nearly all actives have a fitted effect of over 30% in size
Summary of the method: as §1

[10] = Quantitative High-Throughput drug screen in 47 multiple myeloma cell lines against the NCATS MIPE library collection: UTMC2_PLB cell viability assay (AID 1919868); also: nearly all actives have a fitted effect of over 55% in size
Summary of the method: as §1
Potency is read from the fitted curve at half-maximal effect.

SMILES: CCOC(=O)C1=C[C@@H](OC(CC)CC)[C@H](NC(C)=O)[C@@H](N)C1
- Potency [1]: inactive
- viability [2]: 108%
- Potency [3]: inactive
- Potency [4]: inactive
- Potency [5]: inactive
- Potency [6]: inactive
- Potency [7]: inactive

SMILES: C[C@H](Cc1ccc(O)c(O)c1)[C@@H](C)Cc1ccc(O)c(O)c1
- Potency [1]: 26.4 µM (active)
- Potency [2]: 18.7 µM (active)
- Potency [8]: 16.6 µM (active)
- Potency [3]: 11.8 µM (active)
- Potency [4]: 20.9 µM (active)
- Potency [5]: 16.6 µM (active)
- Potency [6]: 11.8 µM (active)
- Potency [7]: 18.7 µM (active)
- Potency [9]: 10.5 µM (active)

SMILES: Cc1cccc(C#Cc2ccccc2)n1
- Potency [1]: 8.33 µM (active)
- viability [2]: 120%
- Potency [8]: inactive
- Potency [4]: 14.8 µM (active)
- Potency [9]: 3.72 µM (active)

SMILES: CC(C)C[C@H](NC(=O)[C@H](Cc1ccccc1)NC(=O)c1cnccn1)B(O)O
- Potency [1]: 0.0083 µM (active)
- Potency [2]: 0.0372 µM (active)
- Potency [8]: 0.0093 µM (active)
- Potency [3]: 0.0074 µM (active)
- Potency [4]: 0.0105 µM (active)
- Potency [5]: 0.0074 µM (active)
- Potency [10]: 0.148 µM (active)
- Potency [7]: 0.0105 µM (active)

SMILES: O=C1CCc2ccc(OCCCCN3CCN(c4cccc(Cl)c4Cl)CC3)cc2N1
- Potency [1]: 18.7 µM (active)
- viability [2]: 132%
- Potency [4]: 23.5 µM (active)

SMILES: Nc1ncn([C@H]2C[C@H](O)[C@@H](CO)O2)c(=O)n1
- Potency [1]: 8.33 µM (active)
- Potency [2]: 5.9 µM (active)
- Potency [3]: 0.833 µM (active)
- Potency [4]: 0.264 µM (active)
- Potency [5]: inactive

SMILES: CCN(CC)C(=S)SSC(=S)N(CC)CC
- Potency [1]: 0.001 µM (active)
- Potency [2]: 0.0105 µM (active)
- Potency [4]: 0.001 µM (active)
- Potency [5]: 0.001 µM (active)
- Potency [7]: 0.001 µM (active)
- Potency [9]: 0.0187 µM (active)

SMILES: O=C(NOCC1CC1)c1ccc(F)c(F)c1Nc1ccc(I)cc1Cl
- Potency [1]: 18.7 µM (active)
- Potency [2]: 20.9 µM (active)
- Potency [8]: 23.5 µM (active)
- Potency [4]: 11.8 µM (active)
- Potency [5]: 4.69 µM (active)
- Potency [6]: 6.62 µM (active)
- Potency [7]: 14.8 µM (active)

SMILES: CCOC(=O)C1=C(O)C(=O)N(Cc2ccccc2)C1
- Potency [1]: inactive
- viability [2]: 107%
- Potency [8]: inactive
- Potency [4]: inactive
- Potency [6]: inactive
- Potency [7]: inactive
- Potency [9]: 13.2 µM (active)

SMILES: Oc1ccc2ccccc2c1SSc1c(O)ccc2ccccc12
- Potency [1]: 8.33 µM (active)
- Potency [2]: 18.7 µM (active)
- Potency [8]: 20.9 µM (active)
- Potency [3]: 10.5 µM (active)
- Potency [4]: 11.8 µM (active)
- Potency [5]: 16.6 µM (active)
- Potency [6]: 7.43 µM (active)
- Potency [7]: 13.2 µM (active)
- Potency [9]: 26.4 µM (active)

SMILES: CN(c1nccc(=O)[nH]1)C1CCN(c2nc3ccccc3n2Cc2ccc(F)cc2)CC1
- Potency [1]: 26.4 µM (active)
- viability [2]: 125%
- Potency [8]: 11.8 µM (active)
- Potency [3]: 18.7 µM (active)
- Potency [4]: 18.7 µM (active)
- Potency [5]: 23.5 µM (active)

SMILES: O=C(O)c1cccc(-c2noc(-c3ccccc3F)n2)c1
- Potency [1]: inactive
- Potency [2]: 9.35 µM (active)
- Potency [8]: 18.7 µM (active)
- Potency [3]: inactive
- Potency [4]: inactive
- Potency [6]: inactive
- Potency [7]: inactive

SMILES: CC(C)Oc1ccc2c(=O)c(-c3ccccc3)coc2c1
- Potency [1]: inactive
- viability [2]: 100%
- Potency [3]: inactive
- Potency [6]: inactive
- Potency [7]: inactive

SMILES: CCCCCCCCOc1ccccc1C(=O)Nc1ccc(C(=O)OCC[N+](C)(CC)CC)cc1
- Potency [1]: 18.7 µM (active)
- Potency [2]: 26.4 µM (active)
- Potency [8]: 20.9 µM (active)
- Potency [4]: 16.6 µM (active)
- Potency [6]: 16.6 µM (active)
- Potency [7]: 16.6 µM (active)

SMILES: CC1=C(C)C(=O)C(C(CCCCCC(=O)O)c2ccccc2)=C(C)C1=O (centres undefined)
- Potency [1]: 14.8 µM (active)
- viability [2]: 86.2%
- Potency [3]: inactive
- Potency [4]: inactive
- Potency [5]: 3.72 µM (active)

SMILES: CN(C)CCCC1(c2ccc(F)cc2)OCc2cc(C#N)ccc21 (centres undefined)
- Potency [1]: inactive
- viability [2]: 106%
- Potency [8]: 23.5 µM (active)
- Potency [5]: inactive
- Potency [6]: inactive
- Potency [7]: inactive
- Potency [9]: 18.7 µM (active)

SMILES: COc1ccc(C2(C#N)CCC(C(=O)O)CC2)cc1OC1CCCC1 (centres undefined)
- Potency [1]: 7.43 µM (active)
- viability [2]: 137%
- Potency [8]: inactive
- Potency [5]: 16.6 µM (active)
- Potency [6]: inactive
- Potency [7]: 16.6 µM (active)

SMILES: NC(=NCc1ccccc1)NC(=O)c1nc(Cl)c(N)nc1N
- Potency [1]: 16.6 µM (active)
- viability [2]: 140%
- Potency [3]: 0.935 µM (active)
- Potency [4]: 2.64 µM (active)
- Potency [5]: 7.43 µM (active)
- Potency [6]: 9.35 µM (active)
- Potency [7]: 4.69 µM (active)
- Potency [9]: inactive

SMILES: CC1=C(C(=O)O)N2C(=O)[C@@H](NC(=O)[C@H](N)C3=CCC=CC3)[C@H]2SC1
- Potency [1]: inactive
- viability [2]: 126%
- Potency [4]: inactive
- Potency [6]: inactive
- Potency [9]: inactive

SMILES: CCN(CC)CCOc1ccc(Nc2ncc3cc(-c4c(Cl)cccc4Cl)c(=O)n(C)c3n2)cc1
- Potency [1]: 0.0187 µM (active)
- Potency [2]: 5.26 µM (active)
- Potency [8]: 10.5 µM (active)
- Potency [4]: 0.59 µM (active)
- Potency [5]: 0.0083 µM (active)
- Potency [6]: 0.0418 µM (active)
- Potency [7]: 0.935 µM (active)
- Potency [9]: 2.35 µM (active)

From PubChem BioAssay (NCATS)
